Results reported in PubChem BioAssay AID504840 (Johns Hopkins Ion Channel Center, 2011).
Among all 1,500 compounds or so, about 890 (59%) were called active.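 The calls were made as follows: active = inhibition of the choline-evoked signal at any tested dose together with a fitted dose-response curve; inactive = no inhibition at any dose or no curve.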 So high a share suggests a set chosen from earlier hits. Only a sample is shown. Measured potencies and affinities stand elsewhere.

molecular target: High affinity choline transporter 1 (Homo sapiens) (UniProt Q9GZV3); assay: human choline transporter blockers, potency – cell-based, 5-point CRC, membrane potential dye, dose response (AID 504840); settings: HEK293-CHT, choline-induced depolarization, CHT with LV-to-AA double alanine mutation; series mostly up to 37 µM; inhibition: at the top concentration;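 also: 0% = buffer-only response and 100% = EC90 choline response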
Sequence (Q9GZV3 whole entry, looked up): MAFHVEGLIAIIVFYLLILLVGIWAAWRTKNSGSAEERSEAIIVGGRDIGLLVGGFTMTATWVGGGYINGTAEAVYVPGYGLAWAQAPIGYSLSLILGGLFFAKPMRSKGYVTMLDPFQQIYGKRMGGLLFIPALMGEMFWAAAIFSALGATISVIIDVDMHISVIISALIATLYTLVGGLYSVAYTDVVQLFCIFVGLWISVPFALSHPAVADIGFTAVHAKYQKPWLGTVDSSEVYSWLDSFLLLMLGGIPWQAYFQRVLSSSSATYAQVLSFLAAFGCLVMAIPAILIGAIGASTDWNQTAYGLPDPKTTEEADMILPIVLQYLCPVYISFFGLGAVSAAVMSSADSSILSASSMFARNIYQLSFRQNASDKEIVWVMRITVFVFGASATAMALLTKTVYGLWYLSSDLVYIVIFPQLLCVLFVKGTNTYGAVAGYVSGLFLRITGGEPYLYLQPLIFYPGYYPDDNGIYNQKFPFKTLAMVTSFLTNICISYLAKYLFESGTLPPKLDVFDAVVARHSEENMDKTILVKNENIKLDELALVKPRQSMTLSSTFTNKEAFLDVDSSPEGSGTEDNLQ

inhibition, inactive:
CC(C)(C)Nc1nc(Cl)nc(N(C#N)CN2C(=O)c3ccccc3S2(=O)=O)n1 54.5%, Cc1ccc(SC(CC(=O)c2ccc(C(C)(C)C)cc2)C(=O)O)cc1 (stereo not drawn) 48.9%, COc1ccc(N(CCCN2C(=O)c3cccc4cccc(c34)C2=O)C(=O)c2ccncc2)cc1 27.8%, O=C(NN1C(=O)/C(=C/c2cccc(O)c2)SC1=S)c1ccccc1O 10.2%, O=C(O)c1ccc(/C=C2\SC(=S)N(NC(=O)c3ccc(Br)cc3)C2=O)cc1 47.5%, CC1CC(C)(C)N(C(=O)CN2C(=O)c3ccccc3C2=O)c2ccccc21 (stereo not drawn) 35.4%, Oc1c(Br)cc(/C=N/NC(=S)NCc2ccco2)cc1Br 25.4%, COc1ccc(OCC(=O)N/N=C/C=C/c2ccccc2)cc1 -4.13%, COc1ccc(C(=O)NNC(=S)NC(=O)c2ccccc2)cc1 29.4%, CCCOc1ccc(C(=O)NNC(=S)NC(=O)c2ccccc2)cc1 23.4%, CC(C)(C)N/N=C/c1cc(Cl)cc([N+](=O)[O-])c1O 54.1%, CCOC(=O)c1ccc2c(c1)[nH]c(=S)n2CC 36%, CCCCn1c(=O)n(Cc2cccc(F)c2)c(=O)c2c1ncn2Cc1ccco1 68.1%, N#Cc1nc(Cc2cccc3ccccc23)oc1N1CCOCC1 30.9%, O=C(Cn1ncc2c3ccccc3n(Cc3ccccc3)c2c1=O)NCCCN1CCOCC1 51.5%, Cc1ccccc1-n1nnnc1Sc1nnnn1-c1ccccc1 29.9%, Oc1cccc(-n2nnnc2SCc2ccccc2F)c1 32.2%, C=Cn1cc[n+](CC(=O)c2ccc(Cl)c(Cl)c2)c1 47.2%, C=Cn1cc[n+](CC(=O)c2ccc(Cl)cc2)c1 48.6%, COc1ccc(Cl)cc1NC(=O)C[n+]1cccc(C)c1 61.8%, O=[N+]([O-])c1cc([N+](=O)[O-])c2c(=Nc3ccccc3)n(-c3ccccc3)n(O)c2c1 11.3%, CCCNC(=O)c1ccc(COc2ccc(C)cc2)o1 34.9%, Cc1ccc(C(=O)CCC(=O)NC2CCCC(C)C2C)cc1 (stereo not drawn) 31.5%, CC1CCC(NC(=O)c2ccc(CS(=O)(=O)Cc3ccccc3F)o2)CC1 (stereo not drawn) 68.8%, CCC(Oc1ccc(C)cc1)C(=O)Nc1ccc(S(=O)(=O)Nc2nccs2)cc1 (stereo not drawn) 68.2%, Cc1ccccc1OC(C)C(=O)Nc1ccc(S(=O)(=O)Nc2nccs2)cc1 (stereo not drawn) 43.2%, CC(NCc1ccc(F)cc1)C(=O)Nc1cc(S(=O)(=O)N2CCCCC2)ccc1Cl (stereo not drawn) 18.6%, O=C(Nc1ccccc1OC(F)F)c1cccc(S(=O)(=O)N2CCCC2)c1 15.9%, Cc1cc(C)n2nc(SCc3cccc(S(=O)(=O)N(C)C)c3)nc2n1 36.9%, CCOC(=O)C1CCCN(C(=O)Cc2c(F)cccc2Cl)C1 (stereo not drawn) 9.71%, CSc1ccc(C(=O)C2CCCN(C(=O)c3nonc3C)C2)cc1 (stereo not drawn) 30.4%, Cc1ccc(SCC2(O)CCN(C(=O)c3ccc(Cl)cc3)CC2)cc1 14.9%, O=C(Cc1ccccc1F)c1ccc(O)cc1O 51.5%, O=c1c2ccccc2nc(-c2ccccc2)n1Cc1ccco1 22.4%, Cc1sc(NC(=O)c2ccco2)nc1-c1ccccc1 57.1%, CC1CCCCN1C(=O)c1ccc(C(=O)Nc2ccc(F)cc2)cc1 (stereo not drawn) 50.5%, O=C(CCc1ccccc1)NNC(=S)NC(=O)c1ccc(Cl)cc1 27.5%, COc1cccc(N2C(=O)N(c3ccccc3)C3CS(=O)(=O)CC32)c1 (stereo not drawn) 23.3%, CCCCCn1c(=O)[nH]c2cc(C(=O)NCCCN3CCCCC3CC)ccc2c1=O (stereo not drawn) 58.5%, CCN(CC)CCCN1C=C2C(=O)C(C)(OC(=O)CCC(=O)OC)C(=O)C=C2C=C1C1CC1 (stereo not drawn) 59.8%, Cc1ccc(OCC(=O)NNC(=S)NC(=O)C(C)(C)C)c(Br)c1 49.2%, CC(Oc1ccc2ccccc2c1)C(=O)NNC(=S)NC(=O)c1ccco1 (stereo not drawn) 21.3%, CCCCCc1cc(=O)oc2c(C(CCN3CCCCC3)c3cc(OC)c(OC)c(OC)c3)c(OC)cc(OC)c12 (stereo not drawn) 64.2%, COc1cc(CN(C)Cc2cc(=O)n3ccsc3n2)ccc1OC(F)F 20.5%, COc1ccc(CNC(=O)[C@H](C)NC(=O)N2CCn3c2nc2ccccc23)cc1 45.6%, O=C(Cn1nc(C(F)(F)F)c2c1CCC2)NCc1ccc(F)cc1 29.8%, CC(/C=C1\NC(=S)NC1=O)=C\c1ccccc1 14.5%, CN1CCN(C(=O)CCN2C(=O)S/C(=C/c3ccc(Cl)cc3)C2=O)CC1 50.5%, CC(=O)NC(CC(=O)NCCN1C(=O)S/C(=C\c2ccccc2)C1=O)c1ccccc1 (stereo not drawn) 41.9%, O=C(O)CN1C(=O)/C(=C/C=C/c2ccccc2)SC1=S 43%, COc1ccc(/C=C2/SC(=S)N(CCCC(=O)N3CCN(C)CC3)C2=O)cc1 30.2%, CN1CCN(C(=O)CCN2C(=O)/C(=C/c3cccc(Br)c3)SC2=S)CC1 38.4%, CCC(C(=O)N1CCOCC1)n1c(C(=O)OC)cc2occc21 (stereo not drawn) 11.2%, C=CCn1c(SCC(=O)NC(=O)NC2CCCC2)nnc1C1CCCCC1 22.3%, Cc1nc(SCC(=O)NC(=O)NCc2ccccc2)nc(C)c1C 27.6%, CC(=O)Nc1cc(NC(C)=O)cc(C(=O)OC(C)C(=O)Nc2ccc(S(=O)(=O)N3CCCC3)cc2)c1 (stereo not drawn) 55.2%, CC(=O)Nc1cccc(C(=O)OC(C)C(=O)Nc2ccc(S(=O)(=O)N3CCCC3)cc2)c1 (stereo not drawn) 48.4%, CN(c1cccc(NC(=O)Nc2cccc(Cl)c2)c1)S(C)(=O)=O 39.9%, Cc1cc(C)n2c(SCC(=O)NC3CCCCC3C)nnc2n1 (stereo not drawn) 2.51%, CC1CCC(NC(=O)CCn2ccc3cc(S(=O)(=O)N4CCCC4)ccc32)CC1 (stereo not drawn) 51.3%, CC1CCCCC1NC(=O)c1ccc2c(c1)[nH]c(=O)n2C1CCCC1 (stereo not drawn) 58.6%, Cc1ccc(S(=O)(=O)N2CCCCC2)cc1NC(=O)CSc1nncn1-c1ccccc1 63.5%, CCCc1nc2oc3c(NCC4CCCO4)ncnc3c2c2c1COC(C)(C)C2 (stereo not drawn) 65.7%, CCCN(CCC)Cc1c(C(=O)N/N=C/C(C)=C\c2ccco2)nnn1-c1nonc1N 32.6%, COc1ccccc1C(=O)NC1CCN(C(=S)NCCc2ccccc2)CC1 26.5%, COc1ccc(OCC(O)Cn2c(=N)n(Cc3ccccc3)c3ccccc32)cc1 (stereo not drawn) 70.1%, Cc1ccc(OCC(O)Cn2c(=N)n(Cc3ccccc3)c3ccccc32)cc1 (stereo not drawn) 70.7%, Cc1ccc(/C=C2\SC(=S)N(c3c(C)n(C)n(-c4ccccc4)c3=O)C2=O)cc1 46.4%, Cc1ccc(S(=O)(=O)NC2=C(N3CCN(Cc4ccccc4)CC3)C(=O)c3ccccc3C2=O)cc1 32.5%, COc1cc(/C=C2/S/C(=N/S(=O)(=O)Cc3ccccc3)NC2=O)c([N+](=O)[O-])cc1OC 47.3%, COc1ccc(NC(=O)CSc2nccn2Cc2ccccc2)cc1 46.5%, CCN(C(=O)c1cc2c(=O)n3ccccc3nc2n1CCCOC)C1CCCCC1 37.4%, O=C(NCCCn1ccnc1)C(=O)c1cn(CC(=O)N2CCCCCC2)c2ccccc12 57.4%, O=C(c1cn(-c2ccccc2)nc1-c1ccc(Cl)cc1)N1CCOCC1 15.1%, N/C(=N\O)c1ccc(N2CCN(c3ncccc3C(F)(F)F)CC2)nc1 45.6%, O=S(=O)(NCc1csc(-c2cccs2)n1)c1ccc(Cl)cc1 32.1%, CCn1c(N2CCN(S(=O)(=O)c3ccc(Cl)cc3)CC2)nc2ccccc21 55.8%, Cc1ccc(S(=O)(=O)N2[C@@H](c3ccc(F)cc3)C(C(=O)O)=CC[C@H]2c2ccc(C(C)C)cc2)cc1 40.1%, CCOc1ccc([C@@H]2CC=C(C(=O)O)[C@H](c3cccc(Cl)c3)N2S(=O)(=O)c2ccc(C)cc2)cc1 9.24%, COc1ccccc1OCC(=O)NCCS(=O)(=O)N1CCN(c2ccccc2)CC1 27.9%, CCCCn1c(SCC(=O)Nc2cccc(OC)c2)nc2ccc(N3CCOCC3)cc2c1=O 38.3%, CCOC(=O)c1ccc(CC(=O)c2ccc(O)cc2O)o1 31.9%, CCCc1cc(C(=O)Cc2ccc(F)cc2)c(O)cc1O 51.2%, Cc1ccc(-n2c(C)cc(=O)cc2C)c(C)c1 44.1%, CCCOc1ccc(C(=O)NNC(=S)NC(=O)c2ccco2)cc1 59.3%, CC[C@H](C)[C@H](NC(=O)c1ccc(Cl)cc1)C(=O)OCC(=O)c1ccc2c(c1)NC(=O)CO2 37%, CC(NC(=O)/C(C#N)=C/c1ccc([N+](=O)[O-])o1)c1ccccc1 (stereo not drawn) 49.6%, CCCCNC(=O)/C(C#N)=C/c1ccc(-c2ccc(S(=O)(=O)N3CCOCC3)cc2)o1 27.3%, Cc1ccc(N=Cc2cc(Cc3ccccc3Cl)cc([N+](=O)[O-])c2O)c(O)c1 43.4%, CN1C[C@@H]2C(c3ccc(C(F)(F)F)cc3)C3(c4cccnc4)CC2(C3)[C@H]1c1ccccc1 (stereo partly drawn) 37.1%, COc1cc(C(CCN2CCCCC2)c2c(OC)cc(OC)c3c(-c4ccccc4)cc(=O)oc23)cc(OC)c1OC (stereo not drawn) 59.1%, CCN(CC(=O)NCc1cccs1)S(=O)(=O)c1ccc(C(C)C)cc1 51.1%, Cc1ccc(C(=O)CSc2n[nH]c(-c3ccco3)n2)cc1C 36.4%, COCCCn1c(SCC(=O)Nc2sc3c(c2C#N)CCCC3)nnc1-c1ccncc1 26.6%, CS(=O)(=O)n1nc(OC(=O)c2cccc3ccccc23)cc1N 40.2%, O=C(O)c1ccccc1NSc1ccccc1[N+](=O)[O-] 34.3%, COc1ccc(Cc2nnc(NC(=O)c3ccccc3[N+](=O)[O-])s2)cc1 56.9%, COc1ccc(C(CCN2CCCC2)c2c(OC)cc(OC)c3c(-c4ccccc4)cc(=O)oc23)cc1 (stereo not drawn) 49.9%, COc1cc(OC)c2c(-c3ccccc3)cc(=O)oc2c1C(CCN1CCCCC1)c1ccc(N(C)C)cc1 (stereo not drawn) 49.8%, COc1cc(OC)c2c(-c3ccccc3)cc(=O)oc2c1C(CCN1CCCC(C)C1)c1ccc(N(C)C)cc1 (stereo not drawn) 42.6%, COc1cc(OC)c2c(-c3ccccc3)cc(=O)oc2c1C(CCN1CCCCC1)c1ccc2c(c1)OCO2 (stereo not drawn) 56.1%, COc1cc(OC)c2c(-c3ccccc3)cc(=O)oc2c1C(CCN1CCCC1)c1ccc2c(c1)OCO2 (stereo not drawn) 53.8%, COc1ccc(C(CCN2CCCC(C)C2)c2c(OC)cc(OC)c3c(-c4ccccc4)cc(=O)oc23)cc1 (stereo not drawn) 41.5%
